This note sets out measurements from PMC5540273 (PLoS ONE, 2017).

The structures appear in SMILES notation.
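Note: KINOMEscan kinase panel screen.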

The test system of this assay is NEK1. The following applies: concentration: 1 μM, replicates: in singlicate; n = 1.
As for `O=C(O)C(F)(F)F.O=C(O)C(F)(F)F.O=c1[nH]ccc2nc(N[C@@H]3CCCNC3)nc(Nc3ccc(S(=O)(=O)N4CCOCC4)cc3)c12` [GSK2177277], the “%Inh” value is 62%.
For `COc1cc(Nc2nccc(N3CCC(NC(=O)c4cc5ccccc5s4)C3)n2)cc(OC)c1OC` (stereo not shown) [GSK1379760] the value was 35%.
The value for `CN1CCN(Cc2cccc(-c3ccc4c(Nc5ccc(Oc6ccccc6)cc5)ccnc4c3)c2)CC1` [GW578342] was 0%; that for `Fc1ccc(-c2ncn(C3CCNCC3)c2-c2ccnc(Oc3ccc(-c4ccccc4)cc3)n2)cc1` [SB-245391] was 36%; that for `Cc1ccc(S(=O)(=O)Nc2ccc(Nc3nccc(Nc4cccc5[nH]ncc45)n3)cc2)cc1` [GSK581271] was 0%.
`COC(=O)Nc1nc2ccc(Oc3ccc(NC(=O)Nc4cc(C(F)(F)F)ccc4F)cc3)cc2n1C.Cl` [GW692089]: the “%Inh” value came to 0%.
In the case of `O=C(Nc1n[nH]c2nc(-c3ccc(O)cc3)ccc12)C1CC1` [SB-710363], the “%Inh” value is 0%.
The value for `CNC(=O)c1ccccc1Nc1nc(Nc2ccc(N3CCOCC3)cc2)ncc1Cl.Cl` [GSK1576028] was 86%; that for `Cl.NC(=O)c1cccc(Nc2nccc(Nc3ccc(Oc4c(Cl)cccc4Cl)c(Cl)c3)n2)c1` [GW659009] was 0%; that for `COc1cc(Nc2nccc(-c3c(-c4cccc(NC(=O)c5c(F)cccc5F)c4)nn4ccccc34)n2)cc(OC)c1OC` [GSK323521] was 8%.
For `Cn1cc(-c2ccc3c(c2)CCN3C(=O)Cc2cccc(F)c2)c2c(N)ncnc21` [GSK2603358] the value was 31%; for `Cc1cccc(Nc2nc(N[C@H]3CCNC3)ncc2C(N)=O)c1.Cl` [GSK2197149], 50%.
For `c1ccc(-c2n[nH]cc2Nc2ccnc3ccccc23)nc1` [GW694077] the value was 7%; for `CN(C)Cc1ccc(-c2ccc3c(Nc4ccc(Oc5ccccn5)cc4)ccnc3c2)o1` [GW567148], 0%; for `CCS(=O)(=O)c1ccc(OC)c(Nc2nccc(-c3c(-c4cccc(NC(=O)c5c(F)cccc5F)c4)nn4ncccc34)n2)c1` [GSK326180], 0%.
Consider `COc1cccc(C2=C(Nc3ccc(Cl)c(C(=O)O)c3)C(=O)NC2=O)c1` [SB-390769], for which the “%Inh” value is 0%.
The value for `COc1cccc(NC(=O)NC2CCN(c3ccnc(Nc4cc(OC)c(OC)c(OC)c4)n3)C2)c1` (stereo not shown) [GSK1379763] was 65%.
For `Cc1ccc(C)c(NC(=O)NC2CCN(c3ccnc(Nc4ccc(F)cc4)n3)C2)c1` (stereo not shown) [GSK1379720] the value was 0%.
For `Cc1ccc(F)c(C(=O)Nc2cccc(-c3nn4ccccc4c3-c3ccnc(Nc4cccc(F)c4)n3)c2)c1F` [GSK361061] the value was 0%.
In the case of `Cc1occc1-c1ncc(OC[C@@H](N)Cc2c[nH]c3ccccc23)cc1-c1ccc2[nH]nc(C)c2c1.O=C(O)C(F)(F)F` [GSK682037], the “%Inh” value came out at 24%.
Take `COc1ccc(Nc2nccc(N3CCC(NC(=O)Nc4cccc(OC)c4)C3)n2)cc1` (stereo not shown) [GSK1379742]: the “%Inh” value was 0%.
For `CC(=O)N1CCN(c2ccc(Nc3nccc(-c4sc(C(C)C)nc4-c4cccc(NS(=O)(=O)c5cccc(Cl)c5)c4)n3)cn2)CC1` [GSK1660437] the value was 0%; for `Nc1ncnc2c1nc(-c1ccccc1)n2-c1ccccc1` [SKF-97293], 23%.
The value for `O=C(NC1CCN(c2ccnc(Nc3ccc(F)cc3)n2)C1)c1cc2ccccc2s1` (stereo not shown) [GSK1379716] was 0%.
For `COc1cccc(C(=O)Nc2cccc(Oc3ccc4nc(NC(=O)C5CC5)cn4n3)c2)c1` the value was 16%; for `Cl.Cl.NCC(C(=O)Nc1cc(Br)c(-c2ccnc3[nH]ccc23)s1)c1ccccc1` (stereo not shown) [GSK1269851], 0%; for `Cn1cc(-c2ccc3c(c2)CCN3C(=O)Cc2cccc(Cl)c2)c2c(N)ncnc21` [GSK2606590], 26%.
As for `COc1cc(Nc2ncc3c(C)nc(-c4cc5ccccc5[nH]4)n3n2)cc(OC)c1OC` [GW869516], the “%Inh” value is on record as 16%.
The value for `O=C(Nc1cccc(-c2nn3ccccc3c2-c2ccnc(Nc3cccc(F)c3)n2)c1)c1c(F)ccc(F)c1Cl` [GSK357952] was 0%; that for `C[C@@H](Oc1cc(-n2cnc3cc(-c4ccnc(NCCS(C)(=O)=O)c4)ccc32)sc1C(N)=O)c1ccccc1Cl` [GSK907232] was 72%.
For `COc1cccc(-c2ccc3c(NC(=O)C4CC4)n[nH]c3n2)c1` [SB-710903] the value was 0%; for `Cc1ccc(C(=O)N2CC[C@@H](O)C2)cc1-n1c(C)cc(OCc2ccc(F)cc2F)c(Br)c1=O`, 0%.
For `Cl.c1ccc(-c2ccc3c(Nc4ccc5[nH]ccc5c4)ccnc3c2)nc1` [GW440138] the value was 0%; for `CCc1ccc(-c2ccc3c(c2)-c2c(cnn2C)S(=O)(=O)N3C)cc1`, 0%.
In the case of `COc1ccc(Nc2nccc(NCCNC(=O)c3cc4ccccc4s3)n2)cc1` [GSK1379896], the “%Inh” value worked out at 0%.
The value for `Nc1ncc(-c2ccc3nccc(-c4ccncc4)c3c2)cc1S(=O)(=O)N1CCOCC1` [GSK1627798] was 0%; that for `O=C(Nc1n[nH]c2cc(-c3ccoc3)ccc12)C1CC1` [SB-738481] was 0%.
